Source: PubChem BioAssay AID1159580 (chemical genetic matrix, 2015)
Values joined by “and” are separate entries in the source; they are usually repeats but may differ in a detail not shown here. Equal entries are not always repeated. The campaign covered roughly 5,500 compounds. About 2,000 (36%) were called active. Another 18% or so got no clear call; they are omitted. Rule as the data show it: active = normalized growth mostly below about 0.91 (no sharp cut-off); inconclusive = no clear call, values can overlap the other calls; inactive = mostly above about 0.92. The list shows a part of the results.

Test: chemical genetic growth profiling, strain panel (AID 1159580);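 also: tested at 20 µM; growth read once vehicle control cultures reached saturation at 30 °C; 1 = growth at the plate median or of vehicle wells; lower values mean less growth of the strain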
Conditions: growth OD

Measured: normalized growth

CCCCNC(=O)NS(=O)(=O)c1ccc(C)cc1
inactive: S. cerevisiae deletion strains, locus YJR075W, strain HOC1, active compounds read low 0.963 and 0.994 | S. cerevisiae deletion strains, locus YKL009W, strain mrt4, active compounds read low 0.953 | S. cerevisiae deletion strains, locus YKL068W, active compounds read low 0.98 | S. cerevisiae deletion strains, locus YKL085W, strain MDH1 (second series), active compounds read low 0.973 | S. cerevisiae deletion strains, locus YKL085W, strain MDH1, active compounds read low 0.973 | S. cerevisiae deletion strains, locus YKL160W, strain elf1, active compounds read low 1 | S. cerevisiae deletion strains, locus YKL190W, strain CNB1, active compounds read low 0.991 | S. cerevisiae deletion strains, locus YKR001C, strain vps1, active compounds read low 0.985 | S. cerevisiae deletion strains, locus YKR026C, strain gcn3, active compounds read low 0.999 | S. cerevisiae deletion strains, locus YKR091W, strain srl3, active compounds read low 1.01 | S. cerevisiae deletion strains, locus YLL001W, strain dnm1, active compounds read low 1.02 | S. cerevisiae deletion strains, locus YLL026W, active compounds read low 1.01 | S. cerevisiae deletion strains, locus YLL041C, strain sdh2, active compounds read low 1.01 | S. cerevisiae deletion strains, locus YLR027C, strain aat2, active compounds read low 1 | S. cerevisiae deletion strains, locus YLR039C, strain RIC1, active compounds read low 0.961 | S. cerevisiae deletion strains, locus YLR058C, strain SHM2, active compounds read low 0.991 | S. cerevisiae deletion strains, locus YLR102C, strain apc9, active compounds read low 0.985 | S. cerevisiae deletion strains, locus YLR113W, strain HOG1, active compounds read low 0.915 | S. cerevisiae deletion strains, locus YLR221C, strain rsa3, active compounds read low 0.952 | S. cerevisiae deletion strains, locus YLR258W, strain gsy2, active compounds read low 1.01 | S. cerevisiae deletion strains, locus YLR262C, strain YPT6 (second series), active compounds read low 0.984 | S. cerevisiae deletion strains, locus YLR262C, strain YPT6, active compounds read low 0.933 | S. cerevisiae deletion strains, locus YLR268W, strain sec22, active compounds read low 0.951 | S. cerevisiae deletion strains, locus YLR320W, strain mms22, active compounds read low 0.999 | S. cerevisiae deletion strains, locus YLR330W, strain CHS5, active compounds read low 0.986 | S. cerevisiae deletion strains, locus YLR342W, strain FKS1 (second series), active compounds read low 1.01 | S. cerevisiae deletion strains, locus YLR342W, strain FKS1, active compounds read low 1.02 | S. cerevisiae deletion strains, locus YLR357W, strain rsc2, active compounds read low 1.02 | S. cerevisiae deletion strains, locus YLR370C, strain arc18, active compounds read low 1.02 | S. cerevisiae deletion strains, locus YLR371W, strain rom2, active compounds read low 0.974 | S. cerevisiae deletion strains, locus YLR384C, strain iki3, active compounds read low 1.02 | S. cerevisiae deletion strains, locus YLR418C, strain cdc73, active compounds read low 1.01 | S. cerevisiae deletion strains, locus YML016C, strain PPZ1, active compounds read low 0.996 | S. cerevisiae deletion strains, locus YML032C, strain rad52, active compounds read low 0.983 | S. cerevisiae deletion strains, locus YML120C, strain ndi1, active compounds read low 1.03 | S. cerevisiae deletion strains, locus YML124C, strain tub3, active compounds read low 0.979 | S. cerevisiae deletion strains, locus YMR058W, strain fet3, active compounds read low 1.02 | S. cerevisiae deletion strains, locus YMR078C, strain ctf18, active compounds read low 0.969 | S. cerevisiae deletion strains, locus YMR125W, strain sto1, active compounds read low 1.02 | S. cerevisiae deletion strains, locus YMR129W, active compounds read low 1.01 | S. cerevisiae deletion strains, locus YMR205C, strain PFK2, active compounds read low 1.01 | S. cerevisiae deletion strains, locus YMR223W, strain ubp8, active compounds read low 1.01 | S. cerevisiae deletion strains, locus YMR231W, strain pep5, active compounds read low 1 | S. cerevisiae deletion strains, locus YMR263W, strain SAP30, active compounds read low 0.999 | S. cerevisiae deletion strains, locus YMR307W, strain GAS1, active compounds read low 1.01 and 1 | S. cerevisiae deletion strains, locus YNL067W, strain RPL9B, active compounds read low 0.992 | S. cerevisiae deletion strains, locus YNL071W, strain lat1, active compounds read low 1.01 | S. cerevisiae deletion strains, locus YNL128W, strain TEP1, active compounds read low 0.965 and 0.986 | S. cerevisiae deletion strains, locus YNL175C, strain NOP13, active compounds read low 1.01 | S. cerevisiae deletion strains, locus YNL183C, strain NPR1, active compounds read low 0.912 | S. cerevisiae deletion strains, locus YNL197C, strain WHI3, active compounds read low 1.01 | S. cerevisiae deletion strains, locus YNL209W, strain ssb2, active compounds read low 1.02 | S. cerevisiae deletion strains, locus YNL224C, strain SQS1, active compounds read low 0.995 | S. cerevisiae deletion strains, locus YNL233W, strain BNI4, active compounds read low 1 | S. cerevisiae deletion strains, locus YNL248C, strain rpa49, active compounds read low 1 | S. cerevisiae deletion strains, locus YNL250W, strain rad50, active compounds read low 0.998 | S. cerevisiae deletion strains, locus YNL271C, strain bni1, active compounds read low 0.991 | S. cerevisiae deletion strains, locus YNL298W, strain CLA4, active compounds read low 0.981 | S. cerevisiae deletion strains, locus YNL307C, strain MCK1, active compounds read low 0.978 | S. cerevisiae deletion strains, locus YNL322C, strain KRE1 (second series), active compounds read low 0.99 | S. cerevisiae deletion strains, locus YNL322C, strain KRE1, active compounds read low 0.992 | S. cerevisiae deletion strains, locus YNR049C, strain mso1, active compounds read low 1.01 | S. cerevisiae deletion strains, locus YNR052C, strain pop2, active compounds read low 0.98 | S. cerevisiae deletion strains, locus YOL006C, strain TOP1, active compounds read low 1.07 | S. cerevisiae deletion strains, locus YOL012C, strain htz1 1.12 | S. cerevisiae deletion strains, locus YOL147C, strain pex11, active compounds read low 0.981 | S. cerevisiae deletion strains, locus YOR001W, strain rrp6, active compounds read low 1.02 | S. cerevisiae deletion strains, locus YOR061W, strain CKA2, active compounds read low 1 | S. cerevisiae deletion strains, locus YOR069W, strain VPS5, active compounds read low 0.985 | S. cerevisiae deletion strains, locus YOR070C, strain gyp1, active compounds read low 1.01 | S. cerevisiae deletion strains, locus YOR080W, strain dia2, active compounds read low 1.02 | S. cerevisiae deletion strains, locus YOR083W, strain WHI5 (second series), active compounds read low 1.01 | S. cerevisiae deletion strains, locus YOR083W, strain WHI5, active compounds read low 0.998 | S. cerevisiae deletion strains, locus YOR106W, strain vam3, active compounds read low 1.04 | S. cerevisiae deletion strains, locus YOR136W, strain idh2, active compounds read low 0.998 | S. cerevisiae deletion strains, locus YOR144C, strain elg1, active compounds read low 0.992 | S. cerevisiae deletion strains, locus YOR184W, strain ser1, active compounds read low 1 | S. cerevisiae deletion strains, locus YOR231W, strain MKK1, active compounds read low 0.983 | S. cerevisiae deletion strains, locus YOR265W, strain rbl2, active compounds read low 1.01 | S. cerevisiae deletion strains, locus YOR270C, strain vph1, active compounds read low 1.04 | S. cerevisiae deletion strains, locus YOR290C, strain snf2, active compounds read low 0.998 | S. cerevisiae deletion strains, locus YOR316C, strain cot1, active compounds read low 0.979 | S. cerevisiae deletion strains, locus YPL051W, strain arl3, active compounds read low 0.999 | S. cerevisiae deletion strains, locus YPL055C, strain LGE1, active compounds read low 1.01 | S. cerevisiae deletion strains, locus YPL078C, strain atp4, active compounds read low 1.04 | S. cerevisiae deletion strains, locus YPL106C, strain sse1, active compounds read low 1.06 | S. cerevisiae deletion strains, locus YPL240C, strain hsp82, active compounds read low 1 | S. cerevisiae deletion strains, locus YPL241C, strain CIN2, active compounds read low 0.994 and 1 | S. cerevisiae deletion strains, locus YPL256C, strain CLN2, active compounds read low 0.945 | S. cerevisiae deletion strains, locus YPR119W, strain clb2, active compounds read low 0.986 | S. cerevisiae deletion strains, locus YPR141C, strain kar3, active compounds read low 0.979 | S. cerevisiae deletion strains, locus YPR163C, strain tif3, active compounds read low 0.979 | S. cerevisiae deletion strains, locus YPR167C, strain met16, active compounds read low 0.987 | S. cerevisiae deletion strains, strain wtn01, active compounds read low 0.969 | S. cerevisiae strains, strain wild type, active compounds read low 1
